Six compounds from PubChem BioAssay (NCI) can be followed below.

Test systems include HCT-15 colon; HT29 colon; SNB-75 CNS; SNB-19 CNS; PC-3 prostate; SK-MEL-5 melanoma; UACC-62 melanoma; LOX IMVI melanoma; SK-MEL-28 melanoma; U251 CNS.
Holding throughout (test): NCI-60 one-dose screen, 48 h (100 = growth as untreated, 0 = no growth, -100 = all killed)

Where “and” joins values, the source holds several entries; their conditions need not be identical. Identical values can stand only once. About 83,000 compounds went through this panel and 20% of them were active in at least one assay; those are over-represented in the sample as a whole.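 Interpretation: 100, growth as untreated; towards 0, rising growth inhibition; 0, no net growth; 0 to -100, cell death. Compounds scoring below 10 were considered active.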 Calls of active or inactive are those of the source. Starred links: 1 amine or outer side, 2 acyl side, 3 side chain; linkers in the order of their positions; H or OH if unused. Positions of bridges follow the written chain, without caps; N, C: chain ends. Non-standard residues stand in square brackets, D forms with d. Residues, ends and D or L forms follow the SMILES beside them. Chains are numbered I, II in the order given. Actinocin(9to1) = Cc1c2oc3c(C)ccc(C(=O)[*:1])c3nc-2c(C(=O)[*:2])c(N)c1=O; aThr = C[C@H](O)[C@H](N)C(=O)O; NMeV = CN[C@H](C(=O)O)C(C)C; Sar = CNCC(=O)O

For `N#C/C(=C1C=C/C(=N\O)C(Cl)=C\1)c1ccccc1`, the growth is 22.2% (inactive) in the experiment on HCT-15 colon (10 µM); 23% (inactive) in the experiment on HT29 colon (10 µM); 59.4% (inactive) with SNB-75 CNS (10 µM); 80.5% (inactive) in the experiment on SNB-19 CNS (10 µM); 14.5% (inactive) in the experiment on PC-3 prostate (10 µM); 46.8% (inactive) in the experiment on SK-MEL-5 melanoma (10 µM). Besides, the growth is 26.2% (inactive) with UACC-62 melanoma (10 µM), 1.14% (active) in the experiment on LOX IMVI melanoma (10 µM) and 68.9% (inactive) with SK-MEL-28 melanoma (10 µM).

Take `COc1cc(C(C)(C)C)cc(OC)c1C(O)(c1c(OC)cc(C(C)(C)C)cc1OC)c1c(OC)cc(C(C)(C)C)cc1OC`: the growth was -85.8% (active) with HCT-15 colon (10 µM); -100% (active) in the experiment on HT29 colon (10 µM); -94.1% (active) in the experiment with SNB-75 CNS (10 µM); -96.1% (active) with SNB-19 CNS (10 µM); -91.6% (active) with U251 CNS (10 µM); -86.8% (active) in the experiment with PC-3 prostate (10 µM). In addition, the growth in the experiment on SK-MEL-5 melanoma (10 µM) is -93.7% (active); in the experiment with UACC-62 melanoma (10 µM) it was -86.3% (active); in the experiment on LOX IMVI melanoma (10 µM), -69.2% (active); in the experiment on SK-MEL-28 melanoma (10 µM) it was -99.4% (active).

In the case of `Cc1c2oc3c(C)ccc(C(=O)N[C@@H]4C(=O)N[C@H](C(C)C)C(=O)N5CCC[C@H]5C(=O)N(C)CC(=O)N(C)[C@@H](C(C)C)C(=O)O[C@H]4C)c3nc-2c(C(=O)N[C@@H]2C(=O)N[C@H](C(C)C)C(=O)N3CCC[C@H]3C(=O)N(C)CC(=O)N(C)[C@@H](C(C)C)C(=O)O[C@H]2C)c(N)c1=O` (I: [aThr][dV]P[Sar][NMeV] / II: [aThr][dV]P[Sar][NMeV]; ester I:1-I:C, II:1-II:C; linker I:N-II:N via Actinocin(9to1)), the growth with HCT-15 colon (0.0025 µM) was 74.4% (inactive); in the experiment with HCT-15 colon (10 µM) it was 2.4% (active); in the experiment on HT29 colon (0.0025 µM) it was 29.4% (inactive); in the experiment on HT29 colon (10 µM), -24.1% (active); in the experiment with SNB-75 CNS (0.0025 µM), 39.6% (inactive); in the experiment on SNB-75 CNS (10 µM), -73.6% (active). The growth is 38.2% (inactive) with SNB-19 CNS (0.0025 µM); -0.258% (active) in the experiment on SNB-19 CNS (10 µM); 22.1% (inactive) in the experiment with U251 CNS (0.0025 µM); 6.96% (active) in the experiment on U251 CNS (10 µM); 42.8% (inactive) in the experiment on PC-3 prostate (0.0025 µM); 0.295% (active) in the experiment on PC-3 prostate (10 µM). The growth in the experiment on SK-MEL-5 melanoma (0.0025 µM) was 30.8% (inactive); in the experiment with SK-MEL-5 melanoma (10 µM) it was -94.8% (active); with UACC-62 melanoma (0.0025 µM) it was 36.5% (inactive); with UACC-62 melanoma (10 µM), -74.5% (active); in the experiment with LOX IMVI melanoma (0.0025 µM), 24.3% (inactive); in the experiment on LOX IMVI melanoma (10 µM), 9.98% (active).

With `Nc1ccc2cc(Br)c3ccccc3c2c1`, the growth was 33.2% (inactive) in the experiment with HCT-15 colon (10 µM); 87.9% (inactive) with HT29 colon (10 µM); 50% (inactive) in the experiment with SNB-75 CNS (10 µM); 56.3% (inactive) in the experiment on SNB-19 CNS (10 µM); 65.6% (inactive) in the experiment on U251 CNS (10 µM); 65.2% (inactive) with PC-3 prostate (10 µM). For the same compound, the figures for the growth in the experiment on SK-MEL-5 melanoma (10 µM), in the experiment with UACC-62 melanoma (10 µM) and with SK-MEL-28 melanoma (10 µM) were 75.3% (inactive), 73.8% (inactive) and 80.8% (inactive), respectively.

As for `O=c1[nH]cc(F)c(=O)[nH]1`, the growth in the experiment with HCT-15 colon (10 µM) was 48.1% (inactive) and 51.4% (inactive); in the experiment with HCT-15 colon (25 µM), 26.5% (inactive); in the experiment on HCT-15 colon (50 µM), 37.8% (inactive); in the experiment with HT29 colon (10 µM) it was 43.6% (inactive) and 42.6% (inactive); in the experiment with HT29 colon (25 µM), 27.1% (inactive); with HT29 colon (50 µM), 31.4% (inactive). Moreover, the growth with SNB-75 CNS (10 µM) is 73.5% (inactive) and 90.2% (inactive); with SNB-75 CNS (25 µM), 65.9% (inactive); in the experiment on SNB-75 CNS (50 µM) it was 63.8% (inactive); in the experiment with SNB-19 CNS (10 µM), 75.7% (inactive) and 83.3% (inactive); in the experiment on SNB-19 CNS (25 µM) it was 65.9% (inactive); in the experiment on SNB-19 CNS (50 µM), 66.7% (inactive). Further, the growth with U251 CNS (10 µM) was 74.7% (inactive) and 78.7% (inactive); in the experiment on U251 CNS (25 µM), 50.3% (inactive); in the experiment with U251 CNS (50 µM), 61.1% (inactive); in the experiment with PC-3 prostate (10 µM), 73.6% (inactive) and 75.1% (inactive); in the experiment on PC-3 prostate (25 µM) it was 58.2% (inactive); with PC-3 prostate (50 µM), 64.8% (inactive). In addition, the growth was 45.5% (inactive) and -28.2% (active) in the experiment on SK-MEL-5 melanoma (10 µM); 33.7% (inactive) with SK-MEL-5 melanoma (25 µM); 59.5% (inactive) in the experiment with SK-MEL-5 melanoma (50 µM); 51.9% (inactive) and 48.4% (inactive) with UACC-62 melanoma (10 µM); 39.7% (inactive) in the experiment with UACC-62 melanoma (25 µM); 54% (inactive) with UACC-62 melanoma (50 µM). The growth in the experiment on LOX IMVI melanoma (10 µM) was 41.7% (inactive) and 51% (inactive); with LOX IMVI melanoma (25 µM) it was 30.4% (inactive); in the experiment on LOX IMVI melanoma (50 µM), 35.7% (inactive); with SK-MEL-28 melanoma (10 µM) it was 62.2% (inactive); in the experiment with SK-MEL-28 melanoma (50 µM), 50.9% (inactive).

In the case of `O=C(/C(=C/c1ccccc1)CBr)c1ccccc1`, the growth in the experiment on HCT-15 colon (10 µM) was 47% (inactive); in the experiment with HT29 colon (10 µM) it was 83.7% (inactive); with SNB-75 CNS (10 µM) it was 48.6% (inactive); in the experiment with SNB-19 CNS (10 µM) it was 90.9% (inactive); in the experiment on U251 CNS (10 µM), 78.6% (inactive); in the experiment with PC-3 prostate (10 µM), 74.8% (inactive). The growth was 87.7% (inactive) in the experiment with SK-MEL-5 melanoma (10 µM), 72.7% (inactive) in the experiment with UACC-62 melanoma (10 µM), 44.3% (inactive) in the experiment on LOX IMVI melanoma (10 µM) and 94.4% (inactive) in the experiment on SK-MEL-28 melanoma (10 µM).
